# Reference: PubChem BioAssay (NCI)
# About 79,000 compounds went through this panel and 15% of them were active in at least one assay; those are over-represented in the sample as a whole. Values without a mark were called inactive. Calls of active or inactive are those of the source. Rule as the data show it: active = growth inhibition above about 70%; inactive = the rest.
# Columns and labels:
# [1] = NCI Yeast Anticancer Drug Screen. Data for the rad52 strain (AID 147);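 also: 0% = growth of vehicle-treated control cultures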; details: S. cerevisiae rad52 mutant growth inhibition, hits give high values
# Outline: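 Read-out: growth inhibition versus vehicle-treated controls. Cells were a DNA repair-deficient yeast strain treated with compounds.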
# [2] = NCI Yeast Anticancer Drug Screen. Data for the rad50EPP+ strain (AID 151);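 also: 0% = growth of vehicle-treated control cultures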; details: S. cerevisiae rad50 mutant strain, hits give high values
# Outline: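 Growth inhibition read against vehicle controls in rad50EPP+ yeast, a strain altered in DNA damage repair, after compound exposure.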
# [3] = NCI Yeast Anticancer Drug Screen. Data for the mgt1 strain (AID 153); details: S. cerevisiae mgt1 mutant growth inhibition, hits give high values
# Outline: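 mgt1 yeast grown with test compound; read-out is growth inhibition versus vehicle-treated cultures.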
# [4] = NCI Yeast Anticancer Drug Screen. Data for the rad50 strain (AID 155);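 also: 0% = growth of vehicle-only cultures of the same strain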; details: S. cerevisiae rad50 strain growth inhibition, hits give high values
# Outline: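 Vehicle-treated cultures provide the reference for the growth inhibition reported for compound-exposed, repair-deficient yeast.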
# [5] = NCI Yeast Anticancer Drug Screen. Data for the mec2-1 strain (AID 157); details: S. cerevisiae mec2-1 strain, hits give high values
# Outline: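 Yeast mec2-1 mutant treated with compound. Readout: growth inhibition vs vehicle controls.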
# [6] = NCI Yeast Anticancer Drug Screen. Data for the rad14 strain (AID 159);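 also: 0% = growth of vehicle-treated control cultures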; details: S. cerevisiae rad14 strain growth inhibition, hits give high values
# Outline: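 Inhibition of growth is reported for a repair-deficient yeast mutant following compound treatment, calculated relative to cultures that received vehicle.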
# [7] = NCI Yeast Anticancer Drug Screen. Data for the sgs1 mgt1 strain (AID 161);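 also: 0% = growth of cultures given vehicle only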; details: S. cerevisiae sgs1 mgt1 strain, hits give high values
# Outline: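 Inhibition of yeast growth, normalised to vehicle-treated controls, is reported for a strain bearing genetic alterations in DNA damage repair.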
# [8] = NCI Yeast Anticancer Drug Screen. Data for the CLN2oe strain (AID 163);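 also: 0% = growth of vehicle-only control cultures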; details: S. cerevisiae CLN2oe strain, hits give high values
# Outline: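 Read-out: yeast growth inhibition, expressed relative to vehicle-only controls. The strain bears an engineered cell-cycle alteration.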
# [9] = NCI Yeast Anticancer Drug Screen. Data for the cln2 rad14 strain (AID 165);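 also: 0% = growth equal to vehicle treated cultures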; details: S. cerevisiae cln2 rad14 strain, hits give high values
# Outline: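 cln2 rad14 yeast strain; compound exposure; growth inhibition read vs vehicle controls.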
# [10] = NCI Yeast Anticancer Drug Screen. Data for the bub3 strain (AID 167); details: S. cerevisiae bub3 mutant strain, hits give high values
# Outline: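 Mutant yeast screening strain plus compound; vehicle-treated cultures serve as the 0% inhibition reference.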
# [11] = NCI Yeast Anticancer Drug Screen. Data for the mlh1 strain (AID 171);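 also: 0% = growth of vehicle-treated control cultures of the same strain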; details: S. cerevisiae mlh1 strain growth inhibition, hits give high values
# Outline: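 Read-out: growth inhibition versus vehicle controls. Strain: engineered yeast with a defined DNA repair or cell cycle defect, compound-treated.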
# [12] = NCI Yeast Anticancer Drug Screen. Data for the sgs1 strain (AID 173);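 also: 0% = growth of vehicle-only control cultures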; details: S. cerevisiae sgs1 mutant, hits give high values
# Outline: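 Read-out: yeast growth inhibition relative to vehicle controls, following compound exposure of a strain with a defined DNA repair/cell cycle alteration.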
# [13] = NCI Yeast Anticancer Drug Screen. Data for the mlh1 rad18 strain (AID 175); details: S. cerevisiae mlh1 rad18 strain growth inhibition, hits give high values
# Outline: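 Yeast w/ defined DNA-repair lesions; compound exposure; growth vs vehicle controls → % inhibition.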
# [14] = NCI Yeast Anticancer Drug Screen. Data for the rad18 strain (AID 177); details: S. cerevisiae rad18 mutant growth inhibition, hits give high values
# Outline: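 Readout: growth inhibition vs vehicle controls. Cells: genetically altered yeast strain, DNA repair defect.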
# [15] = at 5.0 µM (retest, dose inferred, filed as 0.5)
# [16] = at 50.0 µM (retest, dose inferred, filed as 5.0)
compound,measurement,setting,value
O=C(c1ccccc1)C1C(c2ccccc2[N+](=O)[O-])N1C1CCCCC1 (stereo not drawn),growth inhibition,[1]; at 1.2 µM,-1%
same,growth inhibition,[1]; at 3.7 µM,7%
same,growth inhibition,[1]; at 11.0 µM,30%
same,growth inhibition,[1]; at 33.0 µM,80% (active)
same,growth inhibition,[1]; at 100.0 µM,89% (active)
same,growth inhibition,[2]; at 1.2 µM,5%
same,growth inhibition,[2]; at 3.7 µM,19%
same,growth inhibition,[2]; at 11.0 µM,48%
same,growth inhibition,[2]; at 33.0 µM,80% (active)
same,growth inhibition,[2]; at 100.0 µM,82% (active)
same,growth inhibition,[3]; at 1.2 µM,1%
same,growth inhibition,[3]; at 3.7 µM,2%
same,growth inhibition,[3]; at 11.0 µM,10%
same,growth inhibition,[3]; at 33.0 µM,52%
same,growth inhibition,[3]; at 100.0 µM,83% (active)
same,growth inhibition,[4]; at 1.2 µM,2%
same,growth inhibition,[4]; at 3.7 µM,3%
same,growth inhibition,[4]; [15],-2%
same,growth inhibition,[4]; at 11.0 µM,28%
same,growth inhibition,[4]; at 33.0 µM,71% (active)
same,growth inhibition,[4]; [16],72% (active)
same,growth inhibition,[4]; at 50.0 µM,96.9% (active)
same,growth inhibition,[4]; at 100.0 µM,84% (active)
same,growth inhibition,[5]; at 1.2 µM,4%
same,growth inhibition,[5]; at 3.7 µM,10%
same,growth inhibition,[5]; [15],1%
same,growth inhibition,[5]; at 11.0 µM,23%
same,growth inhibition,[5]; at 33.0 µM,66%
same,growth inhibition,[5]; [16],58%
same,growth inhibition,[5]; at 50.0 µM,94.7% (active)
same,growth inhibition,[5]; at 100.0 µM,88% (active)
same,growth inhibition,[6]; at 1.2 µM,-1%
same,growth inhibition,[6]; at 3.7 µM,3%
same,growth inhibition,[6]; at 11.0 µM,7%
same,growth inhibition,[6]; at 33.0 µM,13%
same,growth inhibition,[6]; at 100.0 µM,64%
same,growth inhibition,[7]; [15],15%
same,growth inhibition,[7]; [16],75% (active)
same,growth inhibition,[7]; at 50.0 µM,93.6% (active)
same,growth inhibition,[8]; at 1.2 µM,-4%
same,growth inhibition,[8]; at 3.7 µM,-2%
same,growth inhibition,[8]; at 11.0 µM,3%
same,growth inhibition,[8]; at 33.0 µM,38%
same,growth inhibition,[8]; at 100.0 µM,78% (active)
same,growth inhibition,[9]; [15],-18%
same,growth inhibition,[9]; [16],13%
same,growth inhibition,[9]; at 50.0 µM,83.2% (active)
same,growth inhibition,[10]; at 1.2 µM,-11%
same,growth inhibition,[10]; at 3.7 µM,-2%
same,growth inhibition,[10]; [15],-4%
same,growth inhibition,[10]; at 11.0 µM,-14%
same,growth inhibition,[10]; at 33.0 µM,70% (active)
same,growth inhibition,[10]; [16],72% (active)
same,growth inhibition,[10]; at 50.0 µM,95% (active)
same,growth inhibition,[10]; at 100.0 µM,87% (active)
same,growth inhibition,[11]; at 1.2 µM,4%
same,growth inhibition,[11]; at 3.7 µM,8%
same,growth inhibition,[11]; at 11.0 µM,19%
same,growth inhibition,[11]; at 33.0 µM,45%
same,growth inhibition,[11]; at 100.0 µM,90% (active)
same,growth inhibition,[12]; at 1.2 µM,9%
same,growth inhibition,[12]; at 3.7 µM,21%
same,growth inhibition,[12]; at 11.0 µM,52%
same,growth inhibition,[12]; at 33.0 µM,85% (active)
same,growth inhibition,[12]; at 100.0 µM,91% (active)
same,growth inhibition,[13]; [15],0%
same,growth inhibition,[13]; [16],80% (active)
same,growth inhibition,[13]; at 50.0 µM,96.2% (active)
same,growth inhibition,[14]; at 1.2 µM,10%
same,growth inhibition,[14]; at 3.7 µM,23%
same,growth inhibition,[14]; at 11.0 µM,65%
same,growth inhibition,[14]; at 33.0 µM,88% (active)
same,growth inhibition,[14]; at 100.0 µM,91% (active)
